Assay outcomes: PubChem BioAssay, National Center for Advancing Translational Sciences (NCATS)
D2 ag-1: activates the human D2 dopamine receptor; actives 0.53% (n = 340,000); P14416; HEK293 T-REx D2 cells, calcium flux agonist mode; activation, % at 2 µM;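 active = activation over 3 SD above normal in the single-dose calcium agonist read, cut at about 30% in these data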; also: 0% is about no effect
Target sequence (P14416 whole entry, looked up): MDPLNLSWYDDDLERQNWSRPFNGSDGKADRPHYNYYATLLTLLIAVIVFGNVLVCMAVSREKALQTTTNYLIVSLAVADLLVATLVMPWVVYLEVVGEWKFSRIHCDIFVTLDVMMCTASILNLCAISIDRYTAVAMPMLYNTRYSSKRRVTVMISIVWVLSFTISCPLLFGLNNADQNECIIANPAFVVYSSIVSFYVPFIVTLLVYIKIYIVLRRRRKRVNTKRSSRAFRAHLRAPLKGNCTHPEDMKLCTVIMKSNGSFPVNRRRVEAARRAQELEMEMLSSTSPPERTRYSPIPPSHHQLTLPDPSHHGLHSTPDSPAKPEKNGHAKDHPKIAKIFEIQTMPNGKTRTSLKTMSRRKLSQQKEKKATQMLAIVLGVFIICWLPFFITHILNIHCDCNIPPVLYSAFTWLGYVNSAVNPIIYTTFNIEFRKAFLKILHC
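Tetracycline-induced HEK293 T-REx cells with force-coupled D2 receptor, plated overnight at 30 C, loaded with no-wash calcium dye. After a 10 s baseline, compound was pin-added and calcium flux read kinetically for 180 s; calcium rises flagged agonists.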
D2 antagonist: antagonists of human D2 dopamine receptor | AID 485344 | HEK293 TREx D2 cells, calcium flux, dopamine EC80 | actives 2% (n = 340,000) | P14416 | inhibition, % at 10 µM; in the data active = inhibition above about 30%; inactive = below that, where a call was filed; also: 0% is about no effect
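Read-out: kinetic calcium fluorescence (1 cycle/s) in inducible HEK293 T-REx D2 cells after an EC80 dopamine addition that followed 180 s compound preincubation. Loss of the dopamine response indicates antagonism.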
D2 ag-2: agonists of human D2 dopamine receptor (beta-arrestin); P14416; DiscoveRx PathHunter D2 beta-arrestin, luminescence, 90 min; 100% = 57 uM dopamine signal; activation, % (test concentration not listed); actives 0.084% (n = 360,000); AID 624465; in the data active = activation above about 40%
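Agonist mode: compounds alone added to overnight-plated D2 PathHunter cells for 90 min at 37 C, with 57 uM final dopamine (EC100) defining full response. Beta-arrestin recruitment detected by chemiluminescent reagent, read after 1 h at ambient temperature.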
D2 PAM-1: potentiates the human D2 dopamine receptor allosterically | DiscoveRx D2 beta-arrestin cells, luminescence, 90 min; 100% = 57 uM dopamine signal | potentiation, % (concentration not given with the values) | actives 0.23% (n = 360,000) | AID 624464; in the data active = potentiation above about 50%
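PathHunter D2 cells, attached overnight at 37 deg C, received compound in DMSO plus dopamine at EC20 (50 nM final) for 90 min at 37 deg C. Beta-arrestin recruitment was read as luminescence after 1 h with detection reagent at ambient temperature.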
D2 PAM-2: positive allosteric modulators of human D2 dopamine receptor | P14416 | HEK293 T-REx D2, calcium flux, EC20 dopamine potentiation | potentiation, % at 10 µM | actives 0.34% (n = 340,000) | AID 485347;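 active = potentiation over 3 SD above the plate norm, cut at about 30% in these data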; also: 0% is about no effect
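Primary screen. Calcium kinetics in induced HEK293 T-REx D2 cells: compound pre-addition 180 s, EC20 dopamine, 180 s more.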
Starred values were filed as active, the others as inactive. Most compounds without a hit are left out; they make up all but 2.4% or so of the library.

`COc1ccc(NC(=O)CC2C(=O)N(c3cccc(OC)c3)C(=O)N2CCC2=CCCCC2)cc1` (centres undefined) gave D2 ag-1 -0.2 and D2 PAM-2 -24.7.
Screening COc1ccccc1OC1OC2COC(c3ccco3)OC2C(O)C1NC(C)=O (centres undefined) returned D2 ag-1 1.3, D2 antagonist -10.7, D2 ag-2 2.0, D2 PAM-1 -13.0 and D2 PAM-2 -9.7.
COc1cc(C(CC(=O)N2CCCC2)c2c(OC)cc(OC)c3ccc(=O)oc23)cc(OC)c1OC (centres undefined) was read as D2 ag-1 -0.3, D2 antagonist -0.7, D2 ag-2 -0.2, D2 PAM-1 -9.4 and D2 PAM-2 11.4.
Screening CCNC(=S)N1CCN(CCN2C(=O)c3cccc4cccc(c34)C2=O)CC1 returned D2 ag-1 -0.1, D2 antagonist 43.5*, D2 ag-2 0.5, D2 PAM-1 10.0 and D2 PAM-2 13.8.
`Cc1cc(=O)oc2c3c(cc(OCC(=O)NC(Cc4ccc(Cl)cc4)C(=O)O)c12)OC(C)(C)CC3` (centres undefined) gave D2 ag-1 -0.7, D2 antagonist 35.9*, D2 ag-2 3.5, D2 PAM-1 -6.1 and D2 PAM-2 -2.3.
`Cc1ccc2c(c1)-c1[nH]c(=S)ncc1CS2` gave D2 ag-1 -0.6, D2 antagonist 6.1, D2 ag-2 -3.0, D2 PAM-1 60.4* and D2 PAM-2 8.7.
Screening O=C(NCCc1ccccc1)c1nn(-c2ccc(F)cc2)nc1CO returned D2 ag-1 -0.9 and D2 PAM-2 14.3.
O=C(CSc1ccc2c(c1)OCCO2)Nc1cccnc1Cl was read as D2 ag-1 0.2, D2 antagonist -8.7, D2 ag-2 -6.7, D2 PAM-1 -2.5 and D2 PAM-2 8.6.
`O=c1oc2c(CN3CCOCC3)c(O)ccc2c2c1CCC2` gave D2 ag-1 0.1, D2 antagonist -2.3, D2 ag-2 -2.6, D2 PAM-1 -8.2 and D2 PAM-2 9.9.
Screening CCCc1cc(=O)[nH]c(SCC(=O)N2c3ccccc3CC2C)n1 (centres undefined) returned D2 ag-2 2.3 and D2 PAM-1 9.6.
For Cc1cc(C)n2nc(C(=O)OCC(=O)Nc3ccc(C)c(F)c3)nc2n1 the results were D2 ag-2 2.3 and D2 PAM-1 -6.4.
`CCn1nnc(NC(=O)c2ccco2)n1` gave D2 ag-1 0.3, D2 antagonist 69.4*, D2 ag-2 -1.9, D2 PAM-1 4.3 and D2 PAM-2 13.0.
CC(C)OC(=O)c1c2c(n3ccccc13)C(=O)c1ccccc1C2=O was read as D2 ag-1 68.8*, D2 antagonist 5.0, D2 ag-2 inconclusive, D2 PAM-1 27.9 and D2 PAM-2 7.2.
For COc1ccc(N(Cc2ccccc2)C(=O)c2nc(S(C)(=O)=O)ncc2Cl)cc1 the results were D2 ag-1 7.6 and D2 PAM-2 -7.5.
COc1ccc(NC(=O)Cc2c(C(=O)O)n(C)c3ccccc23)cc1OC was read as D2 ag-1 -0.2, D2 antagonist 2.4, D2 ag-2 -5.2, D2 PAM-1 -1.0 and D2 PAM-2 31.8*.
For COc1cc(OC)cc(C(=O)OCC(=O)N2CCCC2)c1 the results were D2 ag-1 -5.0, D2 antagonist 12.1, D2 ag-2 -3.3, D2 PAM-1 3.2 and D2 PAM-2 -12.4.
`CN(CCOc1ccccc1)CC(=O)Nc1ccc(Br)cc1F` gave D2 ag-1 0.6, D2 antagonist 52.9*, D2 ag-2 -0.2, D2 PAM-1 -7.7 and D2 PAM-2 -0.3.
For Fc1ccccc1N1CCN(c2ncnc3c2nc2n3CCCCC2)CC1 the results were D2 ag-1 -0.8 and D2 PAM-2 6.2.
For COc1cc2ccccc2cc1C(=O)OCC(=O)c1c(N)n(C)c(=O)n(C)c1=O the results were D2 ag-1 0.4, D2 antagonist 52.1*, D2 ag-2 -1.3, D2 PAM-1 -21.1 and D2 PAM-2 1.1.
For N/C(CN1CCCC1=O)=N\OC(=O)c1ccc(Cl)cc1 the results were D2 ag-1 0.4, D2 antagonist -1.7, D2 ag-2 1.6, D2 PAM-1 14.5 and D2 PAM-2 16.0.
`O=S1(=O)C=CC(Sc2nc3ccccc3[nH]2)C1` (centres undefined) gave D2 ag-1 -1.7, D2 antagonist -2.6, D2 ag-2 -3.5, D2 PAM-1 -1.9 and D2 PAM-2 -2.1.
`CCc1ccc(C(=O)c2cn(Cc3ccccc3)c3cc(OC)c(OC)cc3c2=O)cc1` gave D2 ag-1 -1.9 and D2 PAM-2 12.9.
Screening COC(=O)c1c(C(=O)OC)c2cc(C(=O)c3ccccc3)ccn2c1Cl returned D2 ag-1 0.2, D2 antagonist 3.1, D2 ag-2 -3.3, D2 PAM-1 -13.0 and D2 PAM-2 47.2*.
`CCN1CCN(C(=O)Cn2c(-c3cccs3)cc3cc(Cl)ccc32)CC1` gave D2 ag-1 0.7 and D2 PAM-2 -5.1.
Screening COc1ccc(Cn2c(CCC(=O)NCc3ccc(Cl)cc3)nc3cccnc32)cc1 returned D2 ag-1 -0.2 and D2 PAM-2 11.6.
Screening COc1ccc(-c2cc3c(=O)n(CC(=O)NCCCN4CCC(Cc5ccccc5)CC4)ncn3n2)cc1 returned D2 ag-1 0.5, D2 antagonist 89.1*, D2 ag-2 -5.4, D2 PAM-1 -56.4 and D2 PAM-2 -26.3.
For COc1ccc(/C=C/C(=O)Nc2cc(C(F)(F)F)ccc2Cl)cc1 the results were D2 ag-1 0.5, D2 antagonist 32.0*, D2 ag-2 4.3, D2 PAM-1 -25.8 and D2 PAM-2 -20.5.
Cc1cc(C)nc(/N=C(\N)Nc2ccc(OCc3ccccc3)cc2)n1 was read as D2 ag-1 63.2*, D2 antagonist 69.8*, D2 ag-2 -2.4, D2 PAM-1 -5.2 and D2 PAM-2 -13.3.
`Cc1cc2c(cc1[N+](=O)[O-])NC(CNC(C)C)CC2` (centres undefined) gave D2 ag-1 -0.5, D2 antagonist 64.8*, D2 ag-2 -2.5, D2 PAM-1 -25.9 and D2 PAM-2 -20.9.
For Cc1ccc(S(=O)(=O)N(C(=O)c2ccncc2)c2ccc(OC(=O)c3ccncc3)c3ccccc23)c(C)c1 the results were D2 ag-2 inconclusive and D2 PAM-1 89.9*.
COc1ccc(OC)c(NC(=O)c2c(N3CCCC3=O)c3cc(OC)ccc3n2C)c1 was read as D2 ag-1 -0.2 and D2 PAM-2 2.5.
CCOc1ccc(C(=O)c2cn(CC(=O)Nc3ccc(F)cc3)c3cc4c(cc3c2=O)OCCO4)cc1 was read as D2 ag-1 -1.0 and D2 PAM-2 10.6.
For COC(=O)c1sc2nc3c(cc2c1N)C(=O)CC(C)(C)C3 the results were D2 ag-1 -0.4, D2 antagonist 15.7, D2 ag-2 -1.8, D2 PAM-1 -27.9 and D2 PAM-2 1.8.
Cc1ccc(NC(=O)CN(C)S(=O)(=O)c2ccc3c(c2)n(C)c(=O)c(=O)n3C)cc1C was read as D2 ag-1 -0.9.
For COc1ccccc1N1CCN(CCCNc2c(C)c(=O)n(C)c(=O)n2C)CC1 the results were D2 ag-2 11.1 and D2 PAM-1 -24.5.
